Assay results as given in PubChem BioAssay AID1159580 (chemical genetic matrix, 2015).
The campaign covered roughly 5,500 compounds. About 2,000 (36%) were called active. Not shown: some 18% with an inconclusive outcome. Cut-off read from the data, not from the text of the source: active = normalized growth mostly below about 0.91 (no sharp cut-off); inconclusive = no clear call, values can overlap the other calls; inactive = mostly above about 0.92. The list shows a part of the results.

Test: chemical genetic growth profiling, strain panel (AID 1159580);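 note: tested at 20 µM; growth read once vehicle control cultures reached saturation at 30 °C; 1 = growth at the plate median or of vehicle wells; lower values mean less growth of the strain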
Conditions: growth OD

Measured: normalized growth

CN[C@@H]1C(OC2[C@H](O[C@H]3[C@H](O)[C@@H](O)[C@H](N=C(N)N)[C@@H](O)[C@@H]3N=C(N)N)OC(C)[C@]2(O)CO)OC(CO)C(O)C1O (stereo partly drawn)
inactive: S. cerevisiae deletion strains, locus YKL009W, strain mrt4, active compounds read low 0.975 | S. cerevisiae deletion strains, locus YKL068W, active compounds read low 0.991 | S. cerevisiae deletion strains, locus YKL085W, strain MDH1 (second series), active compounds read low 1.01 | S. cerevisiae deletion strains, locus YKL085W, strain MDH1, active compounds read low 1.01 | S. cerevisiae deletion strains, locus YKL160W, strain elf1, active compounds read low 1 | S. cerevisiae deletion strains, locus YKL190W, strain CNB1, active compounds read low 0.998 | S. cerevisiae deletion strains, locus YKR001C, strain vps1, active compounds read low 0.981 | S. cerevisiae deletion strains, locus YKR026C, strain gcn3, active compounds read low 0.992 | S. cerevisiae deletion strains, locus YKR091W, strain srl3, active compounds read low 0.998 | S. cerevisiae deletion strains, locus YLL001W, strain dnm1, active compounds read low 0.995 | S. cerevisiae deletion strains, locus YLL026W, active compounds read low 0.998 | S. cerevisiae deletion strains, locus YLL041C, strain sdh2, active compounds read low 1.01 | S. cerevisiae deletion strains, locus YLR027C, strain aat2, active compounds read low 1 | S. cerevisiae deletion strains, locus YLR039C, strain RIC1, active compounds read low 1.01 | S. cerevisiae deletion strains, locus YLR058C, strain SHM2, active compounds read low 0.985 | S. cerevisiae deletion strains, locus YLR102C, strain apc9, active compounds read low 0.976 | S. cerevisiae deletion strains, locus YLR113W, strain HOG1, active compounds read low 1.06 | S. cerevisiae deletion strains, locus YLR221C, strain rsa3, active compounds read low 1.02 | S. cerevisiae deletion strains, locus YLR258W, strain gsy2, active compounds read low 1.01 | S. cerevisiae deletion strains, locus YLR262C, strain YPT6 (second series), active compounds read low 1 | S. cerevisiae deletion strains, locus YLR262C, strain YPT6, active compounds read low 1.01 | S. cerevisiae deletion strains, locus YLR268W, strain sec22, active compounds read low 0.985 | S. cerevisiae deletion strains, locus YLR320W, strain mms22, active compounds read low 1.03 | S. cerevisiae deletion strains, locus YLR330W, strain CHS5, active compounds read low 0.991 | S. cerevisiae deletion strains, locus YLR342W, strain FKS1 (second series), active compounds read low 1.04 | S. cerevisiae deletion strains, locus YLR342W, strain FKS1, active compounds read low 1 | S. cerevisiae deletion strains, locus YLR357W, strain rsc2, active compounds read low 0.962 | S. cerevisiae deletion strains, locus YLR370C, strain arc18, active compounds read low 1.01 | S. cerevisiae deletion strains, locus YLR371W, strain rom2, active compounds read low 0.973 | S. cerevisiae deletion strains, locus YLR384C, strain iki3, active compounds read low 0.997 | S. cerevisiae deletion strains, locus YLR418C, strain cdc73, active compounds read low 0.954 | S. cerevisiae deletion strains, locus YML016C, strain PPZ1, active compounds read low 0.993 | S. cerevisiae deletion strains, locus YML032C, strain rad52, active compounds read low 0.988 | S. cerevisiae deletion strains, locus YML120C, strain ndi1, active compounds read low 0.99 | S. cerevisiae deletion strains, locus YML124C, strain tub3, active compounds read low 0.972 | S. cerevisiae deletion strains, locus YMR058W, strain fet3, active compounds read low 1.01 | S. cerevisiae deletion strains, locus YMR078C, strain ctf18, active compounds read low 0.959 | S. cerevisiae deletion strains, locus YMR125W, strain sto1, active compounds read low 0.997 | S. cerevisiae deletion strains, locus YMR129W, active compounds read low 1 | S. cerevisiae deletion strains, locus YMR205C, strain PFK2, active compounds read low 0.995 | S. cerevisiae deletion strains, locus YMR223W, strain ubp8, active compounds read low 0.961 | S. cerevisiae deletion strains, locus YMR231W, strain pep5, active compounds read low 1.01 | S. cerevisiae deletion strains, locus YMR263W, strain SAP30, active compounds read low 0.979 | S. cerevisiae deletion strains, locus YMR307W, strain GAS1, active compounds read low 1.1 | S. cerevisiae deletion strains, locus YNL067W, strain RPL9B, active compounds read low 0.976 | S. cerevisiae deletion strains, locus YNL071W, strain lat1, active compounds read low 1.01 | S. cerevisiae deletion strains, locus YNL183C, strain NPR1, active compounds read low 0.99 | S. cerevisiae deletion strains, locus YNL209W, strain ssb2, active compounds read low 0.996 | S. cerevisiae deletion strains, locus YNL233W, strain BNI4, active compounds read low 0.976 | S. cerevisiae deletion strains, locus YNL248C, strain rpa49, active compounds read low 1.02 | S. cerevisiae deletion strains, locus YNL250W, strain rad50, active compounds read low 0.975 | S. cerevisiae deletion strains, locus YNL271C, strain bni1, active compounds read low 0.975 | S. cerevisiae deletion strains, locus YNL298W, strain CLA4, active compounds read low 0.977 | S. cerevisiae deletion strains, locus YNL307C, strain MCK1, active compounds read low 0.976 | S. cerevisiae deletion strains, locus YNL322C, strain KRE1 (second series), active compounds read low 0.993 | S. cerevisiae deletion strains, locus YNL322C, strain KRE1, active compounds read low 0.998 | S. cerevisiae deletion strains, locus YNR049C, strain mso1, active compounds read low 1 | S. cerevisiae deletion strains, locus YNR052C, strain pop2, active compounds read low 0.972 | S. cerevisiae deletion strains, locus YOL012C, strain htz1 1 | S. cerevisiae deletion strains, locus YOL147C, strain pex11, active compounds read low 0.982 | S. cerevisiae deletion strains, locus YOR001W, strain rrp6, active compounds read low 1 | S. cerevisiae deletion strains, locus YOR061W, strain CKA2, active compounds read low 0.991 | S. cerevisiae deletion strains, locus YOR069W, strain VPS5, active compounds read low 0.993 | S. cerevisiae deletion strains, locus YOR070C, strain gyp1, active compounds read low 1.01 | S. cerevisiae deletion strains, locus YOR080W, strain dia2, active compounds read low 0.996 | S. cerevisiae deletion strains, locus YOR083W, strain WHI5, active compounds read low 0.998 | S. cerevisiae deletion strains, locus YOR106W, strain vam3, active compounds read low 1.05 | S. cerevisiae deletion strains, locus YOR136W, strain idh2, active compounds read low 0.976 | S. cerevisiae deletion strains, locus YOR144C, strain elg1, active compounds read low 0.984 | S. cerevisiae deletion strains, locus YOR184W, strain ser1, active compounds read low 0.978 | S. cerevisiae deletion strains, locus YOR231W, strain MKK1, active compounds read low 1.04 | S. cerevisiae deletion strains, locus YOR265W, strain rbl2, active compounds read low 0.998 | S. cerevisiae deletion strains, locus YOR270C, strain vph1, active compounds read low 1.07 | S. cerevisiae deletion strains, locus YOR290C, strain snf2, active compounds read low 1.02 | S. cerevisiae deletion strains, locus YOR316C, strain cot1, active compounds read low 0.976 | S. cerevisiae deletion strains, locus YPL051W, strain arl3, active compounds read low 1.01 | S. cerevisiae deletion strains, locus YPL055C, strain LGE1, active compounds read low 1.01 | S. cerevisiae deletion strains, locus YPL078C, strain atp4, active compounds read low 1 | S. cerevisiae deletion strains, locus YPL106C, strain sse1, active compounds read low 1.02 | S. cerevisiae deletion strains, locus YPL240C, strain hsp82, active compounds read low 0.993 | S. cerevisiae deletion strains, locus YPL241C, strain CIN2, active compounds read low 0.998 | S. cerevisiae deletion strains, locus YPL256C, strain CLN2, active compounds read low 1.06 | S. cerevisiae deletion strains, locus YPR119W, strain clb2, active compounds read low 0.971 | S. cerevisiae deletion strains, locus YPR141C, strain kar3, active compounds read low 0.972 | S. cerevisiae deletion strains, locus YPR163C, strain tif3, active compounds read low 0.971 | S. cerevisiae deletion strains, locus YPR167C, strain met16, active compounds read low 0.97 | S. cerevisiae deletion strains, strain wtn01, active compounds read low 0.975 | S. cerevisiae strains, strain wild type, active compounds read low 0.999
